Test results: PubChem BioAssay (Tox21)
Inconclusive results are not listed. Activity calls are given as the source filed them. Unless noted, the call rests on the fitted dose curve; in most records, active means well fitted curve in the direction sought with a large enough effect in the repeat runs; inconclusive means weak or mixed curves; inactive means no such curve, though single readings can be large; an effect the other way counts as inactive or inconclusive.

How the values were obtained:
[1] = A CellTox Green Cytotoxicity Assay to monitor cytotoxicity in HepG2 cells - 8 hour (AID 1224890); further: nearly all actives have a fitted effect of over 45% in size
In short: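 First, HepG2 cells (600/well) mixed with reagent were plated; second, after 5 h at 37 C they received compounds via pintool; third, fluorescence was measured at 0 h through 40 h at 8 h intervals.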

[2] = qHTS assay to identify small molecule antagonists of the estrogen receptor alpha (ER-alpha) signaling pathway using the BG1 cell line in the presence of 0.1 nM 17-beta-estradiol - cell viability counter screen (AID 1259241); further: nearly all actives have a fitted effect of over 40% in size; further: potency means the concentration at half of the fitted maximal effect
In short: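 VM7Luc4E2 cells (endogenous full-length ER-alpha, 4xERE-luciferase), cultured 5 days in charcoal-stripped serum, exposed to compounds with 0.1 nM 17beta-estradiol (final) for 22 hr at 37C. Viability read in same wells as live-cell protease fluorescence after 30 min.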

[3] = qHTS assay to identify small molecule antagonists of the androgen receptor (AR) signaling pathway using the MDA cell line in the presence of 0.5 nM R1881 - cell viability counter screen (AID 1259242); further: nearly all actives have a fitted effect of over 45% in size; further: potency means the concentration at half of the fitted maximal effect
In short: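 qHTS format. MDA-kb2 (MMTV-luc, AR/GR responsive) + cpd + 0.5 nM R1881 final, 16 hr 37C/0% CO2 → CellTiter-Fluor 30 min → fluorescence intensity.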

[4] = target: Androgen receptor (Homo sapiens) (UniProt P10275); experiment: qHTS assay to identify small molecule antagonists of the androgen receptor (AR) signaling pathway using the MDA cell line in the presence of 0.5 nM R1881 (AID 1259243); further: nearly all actives have a fitted effect of over 50% in size; further: potency means the concentration at half of the fitted maximal effect
Chain of Androgen receptor (Homo sapiens) (P10275 whole entry, looked up): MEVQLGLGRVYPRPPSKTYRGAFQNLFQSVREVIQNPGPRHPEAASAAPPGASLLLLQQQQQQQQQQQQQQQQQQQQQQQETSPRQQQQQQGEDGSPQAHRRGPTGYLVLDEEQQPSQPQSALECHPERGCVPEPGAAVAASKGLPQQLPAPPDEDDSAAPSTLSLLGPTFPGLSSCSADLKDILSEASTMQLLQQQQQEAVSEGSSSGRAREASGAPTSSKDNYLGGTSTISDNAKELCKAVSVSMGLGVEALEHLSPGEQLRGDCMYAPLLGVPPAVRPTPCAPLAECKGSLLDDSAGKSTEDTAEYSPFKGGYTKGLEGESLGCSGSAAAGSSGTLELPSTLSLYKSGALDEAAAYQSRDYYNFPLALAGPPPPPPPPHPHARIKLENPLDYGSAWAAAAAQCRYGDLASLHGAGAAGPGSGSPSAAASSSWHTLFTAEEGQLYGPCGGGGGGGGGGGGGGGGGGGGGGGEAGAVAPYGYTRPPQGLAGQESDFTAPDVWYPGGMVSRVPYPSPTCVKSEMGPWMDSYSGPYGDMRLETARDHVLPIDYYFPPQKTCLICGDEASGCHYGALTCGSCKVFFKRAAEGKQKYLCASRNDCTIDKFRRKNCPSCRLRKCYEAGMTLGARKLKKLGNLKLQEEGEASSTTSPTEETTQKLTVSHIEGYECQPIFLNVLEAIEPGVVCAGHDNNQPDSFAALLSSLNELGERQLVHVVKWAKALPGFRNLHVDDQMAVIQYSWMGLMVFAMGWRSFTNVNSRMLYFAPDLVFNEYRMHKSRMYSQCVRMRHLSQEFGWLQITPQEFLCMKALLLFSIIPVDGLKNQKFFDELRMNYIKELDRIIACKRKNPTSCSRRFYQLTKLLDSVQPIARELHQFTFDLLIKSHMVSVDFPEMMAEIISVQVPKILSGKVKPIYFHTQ
In short: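 Antagonist mode quantitative HTS in MDA-kb2 MMTV-luciferase cells, agonist R1881 at 0.5 nM final, 16 hr exposure at 37C and 0% CO2, luminescent detection.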

[5] = target: Estrogen receptor (Homo sapiens) (UniProt P03372); experiment: qHTS assay to identify small molecule antagonists of the estrogen receptor alpha (ER-alpha) signaling pathway using the BG1 cell line in the presence of 0.1 nM 17-beta-estradiol (AID 1259244); further: nearly all actives have a fitted effect of over 50% in size; further: potency means the concentration at half of the fitted maximal effect
Chain of Estrogen receptor (Homo sapiens) (P03372 whole entry, looked up): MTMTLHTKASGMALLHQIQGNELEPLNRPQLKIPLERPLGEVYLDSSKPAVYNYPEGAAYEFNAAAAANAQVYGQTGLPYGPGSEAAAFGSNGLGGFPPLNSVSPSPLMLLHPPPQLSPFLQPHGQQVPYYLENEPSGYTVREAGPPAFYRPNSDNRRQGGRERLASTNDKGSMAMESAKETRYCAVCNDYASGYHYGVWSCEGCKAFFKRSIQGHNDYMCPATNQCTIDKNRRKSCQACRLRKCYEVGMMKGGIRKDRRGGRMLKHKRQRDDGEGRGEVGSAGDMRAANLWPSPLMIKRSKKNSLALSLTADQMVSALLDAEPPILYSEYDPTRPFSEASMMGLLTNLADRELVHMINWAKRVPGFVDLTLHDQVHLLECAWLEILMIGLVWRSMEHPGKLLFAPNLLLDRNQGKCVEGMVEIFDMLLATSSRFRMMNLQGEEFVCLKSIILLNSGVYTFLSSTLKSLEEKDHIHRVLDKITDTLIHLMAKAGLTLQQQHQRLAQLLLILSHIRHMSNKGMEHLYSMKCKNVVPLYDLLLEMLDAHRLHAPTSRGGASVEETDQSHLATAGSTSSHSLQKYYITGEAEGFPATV
In short: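 Reporter is a stably transfected luciferase under four estrogen responsive elements in VM7Luc4E2 cells expressing native full-length ER-alpha; inhibition of 0.1 nM (final) 17beta-estradiol-driven signal over 22 h is read by luminescence.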

[6] = qHTS assay to identify small molecule HDAC inhibitors (AID 1259364); further: potency means the concentration at half of the fitted maximal effect;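 further: wild-type HCT-116 cells with endogenous class I/II HDAC activity; nearly all actives have a fitted effect of over 45% in size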
In short: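 Quantitative high-throughput format: overnight-seeded HCT-116 cells got compounds for 2 hr at 37C; HDAC-Glo I/II reagent added, 30 min RT, luminescence measured.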

[7] = qHTS assay to identify small molecule agonists of the sonic hedgehog signaling (Shh) pathway - cell viability counter screen (AID 1259366); further: nearly all actives have a fitted effect of over 50% in size; further: potency means the concentration at half of the fitted maximal effect
In short: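 NIH/3T3-derived Gli1-Luc reporter cells, 2,000 per well, received compound after 4 h and were treated about 23 h at 37C. Viability measured in the same wells by CellTiter-Fluor fluorescence after 1 h.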

[8] = qHTS assay to identify small molecule antagonists of the sonic hedgehog signaling (Shh) pathway - cell viability counter screen (AID 1259367); further: nearly all actives have a fitted effect of over 55% in size; further: potency means the concentration at half of the fitted maximal effect
In short: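 Conditioned medium drove Shh signaling in 3T3 Gli1-Luc cells exposed to compounds at 37C and 5% CO2. Viability was determined from CellTiter-Fluor fluorescence, with reagent incubated 1 hr after 23 hr of treatment.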

[9] = qHTS assay to identify small molecule agonists of the sonic hedgehog signaling (Shh) pathway (AID 1259368; calls by dose curve;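 further: NIH/3T3-derived 3T3Gli1-Luc cells carrying a stable Gli1-driven firefly luciferase reporter; series mostly up to about 92 µM; nearly all actives have a fitted effect of over 15% in size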)
In short: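 Quantitative high-throughput format using a Gli1-driven firefly luciferase reporter line derived from NIH/3T3 cells. After a 24 hr compound treatment at 37 C and 5% CO2, luminescence reported Gli1 response element activity.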

[10] = qHTS assay to identify small molecule antagonists of the sonic hedgehog signaling (Shh) pathway (AID 1259369; calls by dose curve; further: nearly all actives have a fitted effect of over 45% in size; further: potency means the concentration at half of the fitted maximal effect)
In short: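 Stable Gli1-Luc reporter NIH/3T3 clone; quantitative HTS in stimulated mode with conditioned medium. Luminescence measured after 24hr compound treatment at 37 C.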

[11] = qHTS assay to identify small molecule agonists of the androgen receptor (AR) signaling pathway in the presence of an antagonist - cell viability counter screen (AID 1259379); further: nearly all actives have a fitted effect of over 25% in size; further: potency means the concentration at half of the fitted maximal effect
In short: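 Nilutamide-containing (3.0uM final) MDA-kb2 cultures, 3,000 cells/well, were treated with compounds across 15 concentrations. After 16 hr at 37C with no CO2, cell viability was determined by CellTiter-Fluor fluorescence in the luciferase assay wells.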

[12] = qHTS assay to identify small molecule agonists of the estrogen receptor beta (ER-beta) signaling pathway - cell viability counter screen (AID 1259380); further: nearly all actives have a fitted effect of over 30% in size
In short: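 Steps: plate ER-beta-UAS-bla HEK293T cells, rest 6 hr; add compounds in DMSO; incubate 16 hr at 37C, 5% CO2; add FRET substrate 2 hr; add CellTiter-Glo, wait 30 min at room temperature; read luminescence.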

[13] = qHTS assay to identify small molecule antagonists of the estrogen receptor beta (ER-beta) signaling pathway - cell viability counter screen (AID 1259382); further: series mostly up to about 92 µM; nearly all actives have a fitted effect of over 55% in size
In short: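 Viability is scored by CellTiter-Glo luminescence (30 min, room temperature) in ER-beta-UAS-bla HEK293T wells already read for reporter fluorescence. Compound exposure lasts 16 hr at 37C alongside 1nM 17-beta-estradiol in charcoal-stripped serum medium.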

[14] = target: Estrogen receptor (Homo sapiens) (UniProt P03372); experiment: qHTS assay to identify small molecule agonists of the estrogen receptor alpha (ER-alpha) signaling pathway in the presence of an antagonist (AID 1259383; calls by dose curve; further: nearly all actives have a fitted effect of over 15% in size; further: potency means the concentration at half of the fitted maximal effect; on activation: top concentration of the series differs between compounds)
In short: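 Readout was ERE-driven luciferase luminescence in VM7Luc4E2 cells, which express full-length ER-alpha endogenously. Compounds were tested at 15 concentrations for 22hr alongside 10.0nM ICI-182,780 (final concentration).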

[15] = qHTS assay to identify small molecule agonists or antagonists of the thyroid stimulating hormone receptor (TSHR) signaling pathway - wild type cell line counter screen (AID 1259384; calls by dose curve)
In short: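 Wild-type HEK293 cells were plated 18 h at 37 C/5% CO2, pin-dosed with compound plus Ro20-1724 medium, held 30 min at room temperature, then given cAMP-d2 and anti-cAMP-cryptate; fluorescence was read after 1 h. Fifteen concentrations, triplicate.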

[16] = qHTS assay to identify small molecule phospholipidosis (PLD) inducers (AID 1259344; active means well fitted curve in the direction sought with a large enough effect; an effect the other way counts as inactive or inconclusive)
In short: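 After 4 h attachment on collagen I, HepG2 cells were dosed with compound alongside LipidTOX Red, kept 24 h at 37 C, fixed, and imaged for lamellar phospholipid pits.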

[17] = qHTS assay to identify small molecule HDAC inhibitors - cell viability counter screen (AID 1259365); further: series mostly up to about 92 µM; nearly all actives have a fitted effect of over 50% in size
In short: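 Wild-type HCT-116 cells, 1,500/well, cultured overnight, then compound-treated 2 h at 37 C. Viability measured as ATP luminescence with CellTiter-Glo after 30 min at room temperature.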

[18] = target: Estrogen receptor beta (Homo sapiens) (UniProt Q92731); experiment: qHTS assay to identify small molecule agonists of the estrogen receptor beta (ER-beta) signaling pathway (AID 1259377; active means well fitted activation curve with a large enough effect in the signal ratio in the repeat runs, not every such curve was filed as active; the % refers to the signal ratio)
Chain of Estrogen receptor beta (Homo sapiens) (Q92731 whole entry, looked up): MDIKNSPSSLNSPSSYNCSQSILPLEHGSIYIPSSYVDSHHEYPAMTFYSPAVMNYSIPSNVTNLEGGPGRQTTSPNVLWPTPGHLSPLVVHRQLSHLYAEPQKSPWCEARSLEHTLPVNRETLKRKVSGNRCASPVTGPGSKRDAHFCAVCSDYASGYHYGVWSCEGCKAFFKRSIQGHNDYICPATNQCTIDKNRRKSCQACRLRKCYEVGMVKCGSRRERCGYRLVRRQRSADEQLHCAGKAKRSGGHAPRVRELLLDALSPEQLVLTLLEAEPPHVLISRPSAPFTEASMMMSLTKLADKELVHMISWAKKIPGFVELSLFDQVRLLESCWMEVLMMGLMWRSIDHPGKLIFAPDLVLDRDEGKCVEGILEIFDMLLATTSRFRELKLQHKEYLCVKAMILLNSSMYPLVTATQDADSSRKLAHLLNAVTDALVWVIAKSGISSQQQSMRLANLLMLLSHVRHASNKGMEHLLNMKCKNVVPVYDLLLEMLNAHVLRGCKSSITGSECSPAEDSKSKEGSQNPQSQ
In short: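 ER-beta-UAS-bla HEK293T cells in medium with 2% charcoal-stripped FBS were exposed to compounds for 16 h at 37C. Beta-lactamase reporter activity was read as fluorescence after 2 h with LiveBLAzer B/G FRET substrate at room temperature.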

[19] = target: Estrogen receptor beta (Homo sapiens) (UniProt Q92731); experiment: qHTS assay to identify small molecule antagonists of the estrogen receptor beta (ER-beta) signaling pathway (AID 1259378; active means well fitted inhibition curve with a large enough effect in the signal ratio in the repeat runs, not every such curve was filed as active; the % refers to the signal ratio)
In short: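 ER-beta-UAS-bla HEK293T (GripTite) cells in 2% charcoal-stripped FBS medium were preincubated 6 hr at 37C, dosed with compound, then stimulated with 1 nM E2 (final) for 16 hr; beta-lactamase reporter read by B/G FRET fluorescence after 2 hr substrate loading.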
On the % scale 0 is the no-effect control and ±100 the full control effect.

O=[N+]([O-])c1cc(C2CCCCC2)c(O)c([N+](=O)[O-])c1
active: Potency [2] 27.2 µM | Potency [3] 15.3 µM | Potency [4] 7.67 µM | Potency [5] 7.67 µM | Potency [7] 24.3 µM | Potency [8] 24.3 µM | Potency [10] 1.08 µM | Potency [11] 24.3 µM
inactive: Potency [1] | Potency [6] | Potency [9] | Potency [12] | Potency [13] | Potency [14] | outcome [15]

Cc1cccc(N(C)C(=S)Oc2ccc3c(c2)CCC3)c1
inactive: Potency [1] | Potency [2] | Potency [3] | Potency [5] | PLD induction [16] -4.02% [at 7.66 µM] | Potency [6] | Potency [17] | Potency [7] | Potency [8] | Potency [9] | Potency [10] | Potency [18] | Potency [11] | Potency [13] | Potency [14]

Cc1cc(O)c(C)c(C)c1O
inactive: Potency [1] | Potency [2] | Potency [3] | Potency [4] | Potency [6] | Potency [7] | Potency [8] | Potency [9] | Potency [10] | Potency [11] | Potency [12] | Potency [13] | Potency [14]

CCC(=O)C1CC(C(C)C)CC=C1C (centres undefined)
inactive: Potency [1] | Potency [2] | Potency [3] | Potency [4] | Potency [5] | Potency [6] | Potency [17] | Potency [7] | Potency [8] | Potency [9] | Potency [18] | Potency [19] | Potency [11] | Potency [12] | Potency [13] | Potency [14]

NC(=O)c1ccncc1
inactive: Potency [1] | Potency [2] | Potency [3] | Potency [4] | Potency [6] | Potency [7] | Potency [8] | Potency [9] | Potency [10] | Potency [11] | Potency [12] | Potency [13] | outcome [15]

O=C(/C=C/c1ccccc1)OCCc1ccccc1
inactive: Potency [1] | Potency [2] | Potency [3] | Potency [4] | Potency [5] | Potency [8] | Potency [10] | Potency [18] | Potency [19] | Potency [11] | Potency [12] | Potency [13]
active: Potency [6] 30.6 µM | Potency [14] 3.44 µM

C[C@H]1c2cccc(O)c2C(O)=C2C(=O)[C@]3(O)C(O)=C(C(N)=O)C(=O)[C@@H](N(C)C)[C@@H]3[C@@H](O)[C@@H]21
inactive: Potency [1] | Potency [2] | Potency [3] | Potency [4] | Potency [16] | Potency [6] | Potency [17] | Potency [9] | Potency [10] | Potency [11] | Potency [12] | Potency [13] | Potency [14]

Cc1cc(C)cc(N)c1
inactive: Potency [1] | Potency [2] | Potency [3] | Potency [4] | Potency [5] | Potency [17] | Potency [7] | Potency [8] | Potency [9] | Potency [10] | Potency [18] | Potency [11] | Potency [12] | Potency [13] | Potency [14]
